Screens as filed in PubChem.
FBPA Giardia inh: blocks Giardia fructose-bisphosphate aldolase activity; 290,000 tested, 0.71% active; purified Giardia FBPA; Potency, µM (top dose mostly 59.6 µM), usual class: inhibitors; AID 2451; A8B2U2; note: nearly all actives have a fitted effect of over 55% in size
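Giardia FBPA (40 nM reagent) was preincubated 10 min at RT with compound (up to 57.5 uM final), then substrate plus GAPDH/TPI/NAD/arsenate coupling system with diaphorase/resazurin was added; resorufin fluorescence (525/598 nm) was read after 20 min.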
Shiga inhibitor: inhibitors of Shiga toxin in Vero cells; Vero cells, Shiga toxin protein synthesis inhibition reporter; inhibition, % at 38.7 µM; 290,000 tested, 9.2% active; AID 2315; in the data active = inhibition mostly above about 28%, no sharp cut-off; inactive = mostly below about 43%
Tb PYK inh: inhibitors of Trypanosoma brucei pyruvate kinase. Q57TT1. TbPYK enzyme, Kinase-Glo Plus ATP luminescence, 45 min. Potency, µM (titrated, usually from 76.8 µM), most hits filed as inhibitors. 410,000 tested, 0.12% active. AID 624173; note: nearly all actives have a fitted effect of over 50% in size
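Activity of T. brucei pyruvate kinase was followed by Kinase-Glo Plus luminescence after the enzyme reacted 45 min at room temperature with 130 uM ADP (final) and substrate. Test compounds were added before ADP at multiple concentrations.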
Sm TGR inh: inhibitors of Schistosoma mansoni thioredoxin glutathione reductase. AID 485364. Potency, µM (highest dose often 114 µM), hits mostly inhibitors. purified TGR, DTNB reduction, TNB absorbance 405 nm. Q962Y6. 360,000 tested, 3% active; note: nearly all actives have a fitted effect of over 60% in size
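First, TGR (20 nM dispensed) and NADPH were mixed with compound. Second, a 15 min room-temperature incubation followed. Third, further NADPH and then DTNB were added to start the reaction. Finally, TNB absorbance was monitored kinetically.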
LmPK inh: blocks Leishmania mexicana pyruvate kinase activity. Q27686. purified LmPK, Kinase-Glo ATP luminescence, 1 h. Potency, µM (titrated, usually from 57.5 µM), usual class: inhibitors. 290,000 tested, 0.37% active
Target sequence (Q27686 whole entry, looked up): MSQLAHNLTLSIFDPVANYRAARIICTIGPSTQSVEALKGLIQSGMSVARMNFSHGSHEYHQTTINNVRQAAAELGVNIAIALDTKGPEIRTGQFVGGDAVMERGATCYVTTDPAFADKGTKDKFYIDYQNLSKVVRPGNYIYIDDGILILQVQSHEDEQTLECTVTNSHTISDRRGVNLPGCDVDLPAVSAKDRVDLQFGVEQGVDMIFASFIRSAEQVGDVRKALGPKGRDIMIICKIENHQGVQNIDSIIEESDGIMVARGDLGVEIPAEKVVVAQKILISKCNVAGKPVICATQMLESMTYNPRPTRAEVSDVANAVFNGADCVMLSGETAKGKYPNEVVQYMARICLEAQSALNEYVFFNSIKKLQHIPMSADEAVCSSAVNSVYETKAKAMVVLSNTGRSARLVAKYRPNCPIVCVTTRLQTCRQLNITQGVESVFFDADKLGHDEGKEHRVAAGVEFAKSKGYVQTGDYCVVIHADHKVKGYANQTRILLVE
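Purified LmPK (0.1 nM) converted ADP (0.1 mM) to ATP with PEP (0.5 mM) in imidazole buffer pH 7.2 with KCl and MgCl2, 1 h at room temperature. ATP was read by Kinase-Glo luminescence; data normalized to uninhibited and no-enzyme controls.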
CHX counter: affects cycloheximide protein synthesis inhibition readout, counter-screen | AID 2314 | 300,000 tested, 12% active | max response, % | cell reporter, cycloheximide protein synthesis inhibition counterscreen; in the data active = max response mostly above about 13%, no sharp cut-off; inactive = mostly below about 14%; note: read at 38.3 µM for the half of the compounds with a filed dose
A number is an active result; i = inactive; ? = inconclusive; nt = not tested or not shown; + = active, no number; ! = not confirmed by another sample; [ ] = another dose, or the depositor's remark. The full list was thinned out, with hits kept by preference. Unless noted, calls come from the whole dose curve; as a rule, active = well fitted curve in the direction sought with a large enough effect; inconclusive = small, poorly fitted or top-dose-only effect, or another doubt; inactive = no such curve, though single readings can be large; an effect the other way counts as inactive or inconclusive.

SMILES	FBPA Giardia inh	Shiga inhibitor	Tb PYK inh	Sm TGR inh	LmPK inh	CHX counter
O=C(NCC(O)c1ccccc1)Nc1cccs1 (stereo not drawn)	i	i	i	i	i	24
COc1c(CC=C(C)C)cc(C2CC(=O)c3c(O)cc(O)cc3O2)cc1CC=C(C)C (stereo not drawn)	i	i	i	i	i	+
CCOC(=O)c1ccccc1NC(=O)c1nn(C)c2c1COc1ccccc1-2	nt	nt	i	?	nt	nt
O=C(NC(=S)Nc1ccc(S(=O)(=O)Nc2nccs2)cc1)c1ccccc1	i	i	i	35.5µM	i	i
CCOC(=O)c1c(C)[nH]c(C)c1C(=O)COC(=O)/C=C/c1ccco1	nt	nt	i	31.6µM	nt	nt
Cc1ccc(CNCC(O)c2ccccc2)s1 (stereo not drawn)	i	i	i	i	i	13.5
O=C(c1ccc(NC(=O)C2(c3ccccc3)CCOCC2)cc1)N1CCOCC1	i	i	i	i	i	i
CC(=O)c1ccc(NC(=S)Nc2ccc(N3CCOCC3)cc2)cc1	i	i	i	45µM	i	i
COc1cccc(C(=O)N2CCCC(c3nc(-c4cccs4)no3)C2)c1 (stereo not drawn)	i	i	i	i	i	i
O=C(Nc1ccc(C(=O)OCc2cc(=O)n3nc(C4CC4)sc3n2)cc1)c1cccc(F)c1	nt	nt	i	i	nt	nt
O=Cc1ccc(OCC(=O)Nc2ccccc2C(F)(F)F)cc1	i	i	i	i	i	25
COc1ccc(CNc2nc(-c3ccccc3)nn2S(=O)(=O)c2ccccc2)cc1	nt	nt	i	i	nt	nt
COc1ccc(C)cc1NC(C)C(=O)NC(=O)NC1CCCCC1 (stereo not drawn)	nt	nt	i	i	nt	nt
COc1ccc(/C(O)=C2/C(=O)C(=O)N(CCN3CCOCC3)C2c2ccc(C)cc2)cc1 (stereo not drawn)	nt	i	i	i	i	i
O=C(Nc1cccc2nsnc12)c1ccc2c(c1)OCO2	i	52	i	i	?	i
CC(C)Sc1snnc1-c1ccccc1	i	i	i	i	i	i
CCc1ccc(NC(=O)Cn2c(=O)n(CCC(=O)NCCc3ccc(Cl)cc3)c(=O)c3ccccc32)cc1	nt	nt	i	i	nt	nt
O=C(Nc1ccc(OC(F)(F)F)cc1)c1ccc2nc[nH]c2c1	?	nt	i	i	i	32.8
CCCCOc1ccc(C(=O)N2CCN(c3ccc(N4CCOCC4)nn3)CC2)cc1	nt	nt	i	i	nt	nt
O=C(Nc1nnc(S(=O)(=O)N2CCCCCC2)s1)c1ccccc1F	i	i	i	i	i	11
CN1C(=O)/C(=C/c2ccccc2Cl)Sc2ccc(C(=O)N3CCCC3)cc21	i	i	i	i	i	22.4
N#Cc1c(-c2cccnc2)cc(-c2ccccc2)nc1N	i	i	i	i	i	i
COc1ccc(S(=O)(=O)n2nc(OC(=O)c3cccs3)cc2N)cc1	i	i	i	i	i	i
CN(C)CCOC(=O)NCC12CC3CC(CC(C3)C1)C2	i	i	i	i	i	i
N#C/C(=C/c1ccncc1)c1nc2ccccc2s1	i	43.7	i	nt	i	29.9
SMILES	FBPA Giardia inh	Shiga inhibitor	Tb PYK inh	Sm TGR inh	LmPK inh	CHX counter
NS(=O)(=O)c1cccc(NS(=O)(=O)c2ccc(/C=C/C(=O)O)cc2)c1	i	i	i	25µM	i	i
COc1ccc(CCC(=O)N2CCCSC2=Nc2ccc(C(C)=O)cc2)cc1	i	i	i	i	i	21
O=C(Nc1cc(Sc2ccccn2)cc([N+](=O)[O-])c1)c1ccc(Cl)cc1	i	i	i	i	i	21
CC(=O)NCCc1nc2cc(NC(=O)c3ccccc3Cl)ccc2n1C	i	i	i	i	i	17
COCCNC(=O)c1nn(-c2ccc(C)cc2)c(=O)n(C)c1=O	nt	nt	i	i	nt	nt
CC(CNC(=O)CCc1cn(Cc2ccccc2Cl)c2ccccc12)c1ccccc1 (stereo not drawn)	nt	nt	i	i	nt	nt
N#CCSCC(=O)Nc1ccccc1	i	i	i	i	i	20
CCN(c1cc(C)cc(C)c1)S(=O)(=O)c1nnc(NC(=O)c2ccccc2C)s1	nt	nt	i	i	nt	nt
CCOC(=O)c1ccc(NC(=O)CCOc2ccc(C)cc2)cc1	i	i	i	i	i	i
N#CCc1c(C#N)c(N)nc(Nc2ccccc2)c1C#N	i	i	i	20µM	i	i
O=C(NCc1ccccn1)Nc1ccc(Cl)c(Cl)c1	i	55	i	i	i	26
Cc1ccc(Nc2c3c(nc4nncn24)CCC3)cc1C	nt	nt	i	i	nt	nt
O=C(NCC(c1ccc2c(c1)OCO2)N1CCOCC1)C(=O)Nc1ccc(Cl)cc1 (stereo not drawn)	nt	nt	i[15.4 µM]	i	nt	nt
Cc1nc2cnc(N3CCN(C)CC3)nc2n(C)c1=O	i	nt	nt	nt	nt	nt
Cc1cc(O)c(C)c2sc(N)nc12	i	i	nt	nt	nt	i
CC(=O)c1ccc(NC(=O)NC2CCCCCCC2)cc1	nt	95	i	i	i	39
CCOC(=O)Oc1ccc(C(=O)OCCCN(C)C)cc1OC	i	i	i	i	i	i
O=C(Nc1ccc2c(c1)OCO2)c1cncc(Br)c1	i	66	i	i	i	32
Cc1ccccc1/C=N/NC(=O)c1cccnc1	i	i	i	i	i	9.1
CCOC(=O)c1cnc2c(Cl)c(Cl)ccc2c1NCCN1CCOCC1	i	i	i	39.8µM!	i	i
CC(=O)c1ccc(OCc2cc(C(=O)N3CCN(C4CCCC4)C(=O)C3)no2)cc1	nt	nt	i	nt	nt	nt
Cc1c(C)c2ccc(OCC(=O)Nc3cccnc3)cc2oc1=O	nt	i	i	i	i	i
